# Data as given in ChEMBL document CHEMBL3988442, “University of Dundee, Small-Polar-MMV Screening Library” (2021).
# Measured potencies and affinities stand elsewhere.
# Biological target: Protein translocase subunit SecA (Escherichia coli (strain K12)) (UniProt P10408)
# Assay: Assay to Identify E. coli SecA ATPase Inhibitors
# Assay type: functional
# Parameters: scale not given: direction of the effect not stated beside the values
# Conditions: 30 µM
# Protein translocase subunit SecA (Escherichia coli (strain K12)), sequence (P10408 whole entry): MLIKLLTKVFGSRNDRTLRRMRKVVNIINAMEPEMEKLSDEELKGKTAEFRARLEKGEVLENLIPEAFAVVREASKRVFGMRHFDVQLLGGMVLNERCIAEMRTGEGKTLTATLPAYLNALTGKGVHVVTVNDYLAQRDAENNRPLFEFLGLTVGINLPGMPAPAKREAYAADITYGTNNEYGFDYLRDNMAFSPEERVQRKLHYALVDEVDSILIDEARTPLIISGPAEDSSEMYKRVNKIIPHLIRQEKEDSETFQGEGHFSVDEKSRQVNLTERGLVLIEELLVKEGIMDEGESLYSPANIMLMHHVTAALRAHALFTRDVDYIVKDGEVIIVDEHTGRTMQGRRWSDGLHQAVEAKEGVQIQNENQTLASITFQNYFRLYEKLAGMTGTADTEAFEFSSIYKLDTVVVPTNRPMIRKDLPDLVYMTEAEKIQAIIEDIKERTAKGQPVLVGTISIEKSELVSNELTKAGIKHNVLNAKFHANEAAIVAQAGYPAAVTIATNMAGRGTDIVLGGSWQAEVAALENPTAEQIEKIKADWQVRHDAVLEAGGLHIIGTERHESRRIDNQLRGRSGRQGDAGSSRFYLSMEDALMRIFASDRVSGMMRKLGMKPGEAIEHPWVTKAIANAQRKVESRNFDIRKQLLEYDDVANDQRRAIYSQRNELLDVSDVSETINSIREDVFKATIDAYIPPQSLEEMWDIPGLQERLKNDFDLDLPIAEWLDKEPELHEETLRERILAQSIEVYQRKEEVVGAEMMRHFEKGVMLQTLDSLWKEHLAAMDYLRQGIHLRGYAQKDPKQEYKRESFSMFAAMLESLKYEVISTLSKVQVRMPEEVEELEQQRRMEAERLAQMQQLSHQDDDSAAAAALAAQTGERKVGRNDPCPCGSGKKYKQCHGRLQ
row,SMILES,Percent Effect [%]
1,Cc1csc(N2CCCN(C(=O)c3c(C)oc(C)c3C)CC2)n1,-7.12
2,CCc1nnc(CN2CCCC(c3cc(C(F)(F)F)[nH]n3)C2)o1 (stereo not given),-0.463
3,Cc1cnn(CC2CCCCN2C(=O)c2cc(Cl)c[nH]2)c1 (stereo not given),-3.19
4,COC(=O)C1CCN(C(=O)c2ccc(C)c(NS(C)(=O)=O)c2)CC1,-9.4
5,c1cc(-c2noc(CN3CCn4c(nnc4C4CC4)C3)n2)co1,-1.2
6,CN(CC(=O)Nc1ccc(Br)cn1)C(=O)Cc1ccc(O)cc1,-6.43
7,CCc1ncc2c(n1)CN(CC(=O)Nc1nnc(C)s1)CC2,-2.11
8,COCCN1CCN(Cc2ccc(F)c(C)c2)[C@H]2CS(=O)(=O)C[C@H]21,-6.45
9,CNC(=O)N1C[C@H]2C[C@H](C(=O)Nc3ccccc3)[C@@H](C1)O2,-6.94
10,Cc1cccc(CN2C(=O)CCC23CCN(c2ncc(F)cn2)CC3)n1,-5.56
11,N#Cc1cccc(S(=O)(=O)NC(=O)COc2ccc3c(c2)CCC3)c1,-4.11
12,O=C(Cn1cc(-c2ccccc2)ncc1=O)Nc1ccncc1,-7.06
13,O=C(N1CCCC1)N1CCC2(CCCN(CCOc3ccccc3)C2)C1 (stereo not given),-5.49
14,CNc1cncc(C2CCCN2Cc2c[nH]cn2)n1 (stereo not given),-0.293
15,CO[C@@H]1CCN(C(=O)c2ccccn2)[C@H]1Cc1ccccc1,-0.453
16,CC1(C)OCC(CNC(=O)c2cnn(-c3cc(Cl)ccc3Cl)c2N)O1 (stereo not given),3.78
17,CN(C)c1ccc(NC(=O)NCc2ccccn2)cn1,-1.7
18,Cc1cnn(CC2CCCN2CC(=O)Nc2cc(C(C)(C)C)no2)c1 (stereo not given),-3.74
19,Cn1cc(C(=O)N2CCC(Cc3nccs3)CC2)cn1,0.12
20,CN1CCN(CCO)C(=O)C12CCN(Cc1ccsc1)CC2,-2.2

row,SMILES,Percent Effect [%]
1,Cc1ccc(C(=O)N2CCC3(CC2)CC(N2CCOCC2)C3)cc1,-2.43
2,Cn1ncc2c1NC(=O)CC2c1ccc(O)cc1 (stereo not given),-7.41
3,CNC(=O)c1cc(S(=O)(=O)C(C)C)cs1,0.159
4,CCC1c2ccsc2CCN1C(=O)NCc1cc[nH]n1 (stereo not given),-7.17
5,CC[C@@H]1N(Cc2ccsc2)CCC[C@]12CCC(=O)N2CCOC,-4.26
6,CCNC(=O)[C@@H]1C[C@@H](NC(=O)Cc2ccncc2)CN1Cc1ccsc1,-12.1
7,O=C(NCCO)c1ccn(-c2ccc3ccccn23)n1,-3.79
8,NC[C@H]1CC[C@H](C(NC(=O)c2ccccc2)c2ccccn2)CC1 (stereo not given in full),-0.915
9,O=C(C1CCOC1)N1CCc2ncc(CNc3ccccn3)n2CC1 (stereo not given),-0.228
10,CCc1nc(C2CCCN2CCn2cncn2)no1 (stereo not given),-1.22
11,CC(C)(C)n1ncc2c1NC(=O)CC2c1ccsc1 (stereo not given),-1.95
12,Cn1nc2c(cc1=O)CN(Cc1nnc(-c3ccco3)o1)CC2,-3.79
13,CCc1nc(CC(=O)N2CCCC2Cn2cccn2)cs1 (stereo not given),-2.88
14,CC(C)c1nnc2n1CCN(C(=O)c1ccc3cc[nH]c3c1)C2,-6.11
15,O=C(O)c1cc(S(=O)(=O)N2CCOc3ccccc32)ccc1F,-6.51
16,CCCc1cc(CNC(=O)C2CCOc3ccccc3C2)on1 (stereo not given),-1.27
17,Cc1cc(NC(=O)NCC2CCOC2)no1 (stereo not given),0.735
18,CC(C)c1nc(C2CCCN2CC(=O)Nc2nncs2)no1 (stereo not given),-6.03
19,CCOC1CCCN(C(=O)c2sccc2-n2cnnn2)C1 (stereo not given),-1.7
20,CC(=O)N1C[C@@H](c2ccsc2)[C@@H]2CN(Cc3ccccc3)CC[C@@H]21,-3.48

# Biological target: T1, Ubiquitin-activating enzyme e1, putative (Leishmania donovani (strain BPK282A1)) (UniProt E9BSI1)
# T1 sequence (whole entry): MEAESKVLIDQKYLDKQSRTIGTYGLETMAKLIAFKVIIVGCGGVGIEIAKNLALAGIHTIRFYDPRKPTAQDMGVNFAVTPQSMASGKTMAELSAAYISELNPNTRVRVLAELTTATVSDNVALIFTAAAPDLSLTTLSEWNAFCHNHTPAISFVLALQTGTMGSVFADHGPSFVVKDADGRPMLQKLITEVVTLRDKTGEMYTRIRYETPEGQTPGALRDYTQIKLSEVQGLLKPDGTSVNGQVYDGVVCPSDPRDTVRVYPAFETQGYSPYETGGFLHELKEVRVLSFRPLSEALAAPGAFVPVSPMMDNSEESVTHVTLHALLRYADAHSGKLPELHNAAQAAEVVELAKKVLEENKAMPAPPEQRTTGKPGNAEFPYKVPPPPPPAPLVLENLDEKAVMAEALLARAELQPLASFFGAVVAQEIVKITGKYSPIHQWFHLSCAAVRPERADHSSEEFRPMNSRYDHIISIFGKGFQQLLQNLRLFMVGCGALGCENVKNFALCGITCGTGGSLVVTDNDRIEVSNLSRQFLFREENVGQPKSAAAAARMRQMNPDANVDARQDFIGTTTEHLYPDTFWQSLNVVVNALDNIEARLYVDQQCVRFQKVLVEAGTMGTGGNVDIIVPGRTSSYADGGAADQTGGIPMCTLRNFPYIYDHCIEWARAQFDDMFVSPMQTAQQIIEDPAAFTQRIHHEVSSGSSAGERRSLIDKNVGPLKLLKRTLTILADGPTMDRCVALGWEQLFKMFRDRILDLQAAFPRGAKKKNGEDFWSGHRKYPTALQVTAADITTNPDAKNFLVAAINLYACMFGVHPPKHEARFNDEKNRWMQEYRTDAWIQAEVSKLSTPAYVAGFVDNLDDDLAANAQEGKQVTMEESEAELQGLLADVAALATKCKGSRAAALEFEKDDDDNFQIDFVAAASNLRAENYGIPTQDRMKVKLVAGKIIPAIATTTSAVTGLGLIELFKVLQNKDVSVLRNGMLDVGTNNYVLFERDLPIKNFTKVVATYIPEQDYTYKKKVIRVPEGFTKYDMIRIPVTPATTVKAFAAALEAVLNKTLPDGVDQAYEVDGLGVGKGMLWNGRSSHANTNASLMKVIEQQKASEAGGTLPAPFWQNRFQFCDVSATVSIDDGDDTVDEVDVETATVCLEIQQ
# Assay: Leishmania donovani Ubiquitin Activating Enzyme (LdE1)
# Assay type: functional
# Parameters: scale not given: direction of the effect not stated beside the values
# Conditions: 30 µM
row,SMILES,Percent Effect [%]
1,Cc1csc(N2CCCN(C(=O)c3c(C)oc(C)c3C)CC2)n1,18.7
2,CCc1nnc(CN2CCCC(c3cc(C(F)(F)F)[nH]n3)C2)o1 (stereo not given),0
3,Cc1cnn(CC2CCCCN2C(=O)c2cc(Cl)c[nH]2)c1 (stereo not given),20.8
4,COC(=O)C1CCN(C(=O)c2ccc(C)c(NS(C)(=O)=O)c2)CC1,-5.41
5,c1cc(-c2noc(CN3CCn4c(nnc4C4CC4)C3)n2)co1,12.8
6,CN(CC(=O)Nc1ccc(Br)cn1)C(=O)Cc1ccc(O)cc1,-18.7
7,CCc1ncc2c(n1)CN(CC(=O)Nc1nnc(C)s1)CC2,5.33
8,COCCN1CCN(Cc2ccc(F)c(C)c2)[C@H]2CS(=O)(=O)C[C@H]21,10.8
9,CNC(=O)N1C[C@H]2C[C@H](C(=O)Nc3ccccc3)[C@@H](C1)O2,-35.1
10,Cc1cccc(CN2C(=O)CCC23CCN(c2ncc(F)cn2)CC3)n1,16.9
11,N#Cc1cccc(S(=O)(=O)NC(=O)COc2ccc3c(c2)CCC3)c1,12.8
12,O=C(Cn1cc(-c2ccccc2)ncc1=O)Nc1ccncc1,5.41
13,O=C(N1CCCC1)N1CCC2(CCCN(CCOc3ccccc3)C2)C1 (stereo not given),16.9
14,CNc1cncc(C2CCCN2Cc2c[nH]cn2)n1 (stereo not given),9.33
15,CO[C@@H]1CCN(C(=O)c2ccccn2)[C@H]1Cc1ccccc1,19.5
16,CC1(C)OCC(CNC(=O)c2cnn(-c3cc(Cl)ccc3Cl)c2N)O1 (stereo not given),9.33
17,CN(C)c1ccc(NC(=O)NCc2ccccn2)cn1,20.8
18,Cc1cnn(CC2CCCN2CC(=O)Nc2cc(C(C)(C)C)no2)c1 (stereo not given),13
19,Cn1cc(C(=O)N2CCC(Cc3nccs3)CC2)cn1,6.67
20,CN1CCN(CCO)C(=O)C12CCN(Cc1ccsc1)CC2,9.09

row,SMILES,Percent Effect [%]
1,Cc1ccc(C(=O)N2CCC3(CC2)CC(N2CCOCC2)C3)cc1,9.09
2,Cn1ncc2c1NC(=O)CC2c1ccc(O)cc1 (stereo not given),0
3,CNC(=O)c1cc(S(=O)(=O)C(C)C)cs1,19.5
4,CCC1c2ccsc2CCN1C(=O)NCc1cc[nH]n1 (stereo not given),7.69
5,CC[C@@H]1N(Cc2ccsc2)CCC[C@]12CCC(=O)N2CCOC,19.5
6,CCNC(=O)[C@@H]1C[C@@H](NC(=O)Cc2ccncc2)CN1Cc1ccsc1,2.7
7,O=C(NCCO)c1ccn(-c2ccc3ccccn23)n1,-32.5
8,NC[C@H]1CC[C@H](C(NC(=O)c2ccccc2)c2ccccn2)CC1 (stereo not given in full),12
9,O=C(C1CCOC1)N1CCc2ncc(CNc3ccccn3)n2CC1 (stereo not given),1.3
10,CCc1nc(C2CCCN2CCn2cncn2)no1 (stereo not given),5.2
11,CC(C)(C)n1ncc2c1NC(=O)CC2c1ccsc1 (stereo not given),2.7
12,Cn1nc2c(cc1=O)CN(Cc1nnc(-c3ccco3)o1)CC2,17.9
13,CCc1nc(CC(=O)N2CCCC2Cn2cccn2)cs1 (stereo not given),2.67
14,CC(C)c1nnc2n1CCN(C(=O)c1ccc3cc[nH]c3c1)C2,10.7
15,O=C(O)c1cc(S(=O)(=O)N2CCOc3ccccc32)ccc1F,10.3
16,CCCc1cc(CNC(=O)C2CCOc3ccccc3C2)on1 (stereo not given),10.8
17,Cc1cc(NC(=O)NCC2CCOC2)no1 (stereo not given),10.7
18,CC(C)c1nc(C2CCCN2CC(=O)Nc2nncs2)no1 (stereo not given),16
19,CCOC1CCCN(C(=O)c2sccc2-n2cnnn2)C1 (stereo not given),20.5
20,CC(=O)N1C[C@@H](c2ccsc2)[C@@H]2CN(Cc3ccccc3)CC[C@@H]21,12
